Experiment [1] has as its target Lysosomal acid glucosylceramidase (Homo sapiens) (UniProt P04062). As to the kind of experiment: Glucocerebrosidase-p2 (AID 348; in the data active = potency below about 10 µM; also: potency is read from the fitted curve at half-maximal effect). The following applies: purified GBA, blue fluorogenic substrate, 40 min. An outline of the steps:
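Compounds titrated from 0.6 nM upwards against 0.2 nM enzyme in pH 5.9 citric acid/KH2PO4, taurocholate, tween-20; blue fluorogenic substrate 80 uM, 40 min room temperature, stopped and read Ex 365/Em 440 for AC50.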

Experiment [2] in a line: AP1 Signaling Pathway (AID 357).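 Also: ME-180 reporter cells stimulated with EGF at its EC50 level; % is scaled to controls: 0 for no effect and ±100 for the full control effect.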 Particulars: ME-180 AP-1-bla reporter, EGF-induced, beta-lactamase ratio, 5 h; at 7.69 µM (top of the series) unless noted. An outline of the steps:
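Cells are seeded overnight, exposed to compound titrations and an EC50 level of EGF for 5 hours at 37 °C, then loaded with CCF4 dye for 2.5 hours. Beta-lactamase activity under the AP-1 element is read as a blue/green ratio.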

A short description of experiment [3]: NFAT Signaling Pathway (AID 444).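 Also: carbachol stimulus at about its EC50 of 1 µM final; % is scaled to controls: 0 for no effect and ±100 for the full control effect.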 The following applies: Jurkat NFAT-bla M1, carbachol, beta-lactamase ratio, 5 h; at 7.69 µM (top of the series) unless noted. An outline of the steps: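 Read-out: CCF4 FRET ratio (460 nm/530 nm) after 1 h RT dye loading, used for %activity and AC50 from titration series. Cells: Jurkat NFAT-β-lactamase/M1 line, treated with compound plus 1 uM carbachol for 5 h, 37 °C.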

The nature of experiment [4]: Stat Signaling Pathway (AID 446).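 Also: ME-180 cervical cancer cells given 40 pM IL-6 alongside compound; SIE-controlled beta-lactamase reporter measured as 460/530 nm FRET emission ratio; % is scaled to controls: 0 for no effect and ±100 for the full control effect.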 Particulars: ME-180 (cervical carcinoma) SIE beta-lactamase reporter, IL-6 stimulated, 5 h; at 7.69 µM (top of the series) unless noted. An outline of the steps:
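ME-180 cells carrying a SIE-driven beta-lactamase reporter are stimulated with 40 pM IL-6 for 5 h at 37C in the presence of compound. The 460/530 nm FRET substrate ratio is read after 2.5 h at RT. Data are normalised to 300 pM IL-6 and to 125 nM JAK inhibitor controls.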

The target of experiment [5] is Glucocorticoid receptor (Homo sapiens) (UniProt P04150). As to the kind of experiment: GR-EFC Redistribution (AID 451; calls by dose curve; also: potency is read from the fitted curve at half-maximal effect). Particulars: CHO-K1 GR-EFC translocation, beta-gal luminescence, 2 h. An outline of the steps:
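Translocation of GR-ED fusion to nuclear EA restores b-gal, read by luminescence after 1 h room-temperature detection. Engineered CHO-K1 biosensor cells, 1,000/well, exposed 2 h at 37 C to titrations up to 46 uM final.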

For experiment [6], the target named is Mitogen-activated protein kinase 10 (Mus musculus) (UniProt Q61831). As to the kind of experiment: JNK3 AlphaScreen Assay (AID 530).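 Also: kinase came from lysate of stimulated human HepG2 cells; signal reports phosphorylation of biotinylated GST-cJun 1-79 at Ser73 with 10 µM ATP; % is scaled to controls: 0 for no effect and ±100 for the full control effect.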 Particulars: JNK3 lysate, c-Jun phosphorylation; series mostly up to 57.1 µM. An outline of the steps: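 Compound titrations were preincubated 15 minutes at room temperature with substrate, antibody and pre-activated JNK3-containing HepG2 lysate. Reactions were started with 10 uM ATP and stopped with EDTA-containing bead buffer for AlphaScreen detection.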

For experiment [7], the target named is 3',5'-cyclic-AMP phosphodiesterase 4B (Homo sapiens) (UniProt Q07343). As to the kind of experiment: qHTS Assay for Inhibitors of PDE-IV (AID 607; active = well fitted activation curve with a large enough effect in the main read-out, with a control signal flat, not every such curve was filed as active; also: % of control where 0% means no effect). Particulars: HEK293 ACTOne CNG channel cells, membrane potential fluorescence; series mostly up to 22.9 µM. An outline of the steps: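 HEK293 ACTOne cells with CNG channel (1000/well), endogenous PDE4; membrane potential dye, compounds up to 22.9 uM final. Fluorescence Ex 535/Em 590; RO 20-1724 (100 uM final) as reference.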
Sequence of 3',5'-cyclic-AMP phosphodiesterase 4B (Homo sapiens) (Q07343 whole entry, looked up): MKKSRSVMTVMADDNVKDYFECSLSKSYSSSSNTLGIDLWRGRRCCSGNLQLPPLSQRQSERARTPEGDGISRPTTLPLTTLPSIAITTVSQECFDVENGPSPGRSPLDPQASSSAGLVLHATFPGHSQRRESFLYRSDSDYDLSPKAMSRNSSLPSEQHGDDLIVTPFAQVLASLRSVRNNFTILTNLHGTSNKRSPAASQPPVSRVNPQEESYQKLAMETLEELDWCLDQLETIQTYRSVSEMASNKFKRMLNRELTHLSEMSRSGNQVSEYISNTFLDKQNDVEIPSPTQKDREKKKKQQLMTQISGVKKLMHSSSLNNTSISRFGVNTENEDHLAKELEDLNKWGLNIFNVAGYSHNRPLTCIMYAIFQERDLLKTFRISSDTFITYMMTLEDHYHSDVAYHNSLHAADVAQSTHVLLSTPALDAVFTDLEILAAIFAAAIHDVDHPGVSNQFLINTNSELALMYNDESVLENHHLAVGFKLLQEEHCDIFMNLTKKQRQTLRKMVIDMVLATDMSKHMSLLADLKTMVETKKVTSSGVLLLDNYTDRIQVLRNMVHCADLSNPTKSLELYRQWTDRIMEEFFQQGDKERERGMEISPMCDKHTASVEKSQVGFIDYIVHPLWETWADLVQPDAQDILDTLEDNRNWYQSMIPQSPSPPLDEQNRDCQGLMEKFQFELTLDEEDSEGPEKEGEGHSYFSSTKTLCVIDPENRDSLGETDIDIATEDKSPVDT
In general terms: Quantitative high-throughput screening tests each substance at several concentrations.

Experiment [8] is described as follows: qHTS Assay for Lipid Storage Modulators (AID 1519; calls by dose curve). Particulars: Drosophila S3 cells, BODIPY lipid droplet/cell ratio, laser cytometry, cells loaded with oleic acid; for activity change, negative = inhibition: at 57.5 µM (top of the series). An outline of the steps: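 Cells seeded at 5,000 per well were treated with compounds over a concentration series and loaded with oleic acid (400 uM, as added). Lipid droplet fluorescence (488 nm excitation, 500-530 nm channel) was read by laser-scanning cytometry and normalized to 20 uM Triacsin C.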

Experiment [9] in a line: Primary qHTS for small molecule stabilizers of the endoplasmic reticulum resident proteome: Secreted ER Calcium Modulated Protein (SERCaMP) assay (AID 1508630; active = well fitted inhibition curve with a large enough effect; also: % is scaled to controls: 0 for no effect and ±100 for the full control effect). Particulars: SH-SY5Y GLuc-SERCaMP (Gaussia luciferase released on ER calcium loss) secretion, thapsigargin, luminescence; series mostly up to 38.4 µM. An outline of the steps:
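GLuc-SERCaMP-expressing SH-SY5Y cells, pretreated 16 h with compound, are challenged with thapsigargin to empty ER calcium stores; after 4 h, coelenterazine is added directly to the medium and luminescence is imaged.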

Where [10] appears, read: measured here: cell count channel max response.
Setting [11] is: measured here: lipid channel max response.

Inconclusive results are not listed. Active and inactive are the calls of the source. Unless noted, calls follow the shape of the dose curve; as a rule, active = well fitted curve in either direction with a large enough effect (not every such curve was filed as active); inconclusive = small, poorly fitted or top-dose-only effect, or another doubt; inactive = flat fitted curve, though single readings scatter.

Sequence of Lysosomal acid glucosylceramidase (Homo sapiens) (P04062 whole entry, looked up): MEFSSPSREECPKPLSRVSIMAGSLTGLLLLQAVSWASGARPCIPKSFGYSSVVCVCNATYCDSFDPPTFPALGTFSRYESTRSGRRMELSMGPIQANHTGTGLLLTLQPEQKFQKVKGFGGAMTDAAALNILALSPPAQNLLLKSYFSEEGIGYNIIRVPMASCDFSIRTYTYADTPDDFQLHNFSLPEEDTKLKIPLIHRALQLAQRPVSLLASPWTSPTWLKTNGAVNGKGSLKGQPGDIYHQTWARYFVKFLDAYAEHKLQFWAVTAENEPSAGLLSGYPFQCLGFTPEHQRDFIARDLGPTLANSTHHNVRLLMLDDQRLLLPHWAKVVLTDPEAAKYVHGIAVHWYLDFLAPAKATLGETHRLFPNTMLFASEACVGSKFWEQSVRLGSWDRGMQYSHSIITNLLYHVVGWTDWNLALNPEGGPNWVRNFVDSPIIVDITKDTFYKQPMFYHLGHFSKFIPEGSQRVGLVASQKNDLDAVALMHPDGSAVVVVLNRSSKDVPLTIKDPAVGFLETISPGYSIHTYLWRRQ
Sequence of Glucocorticoid receptor (Homo sapiens) (P04150 whole entry, looked up, the tested form may be a part): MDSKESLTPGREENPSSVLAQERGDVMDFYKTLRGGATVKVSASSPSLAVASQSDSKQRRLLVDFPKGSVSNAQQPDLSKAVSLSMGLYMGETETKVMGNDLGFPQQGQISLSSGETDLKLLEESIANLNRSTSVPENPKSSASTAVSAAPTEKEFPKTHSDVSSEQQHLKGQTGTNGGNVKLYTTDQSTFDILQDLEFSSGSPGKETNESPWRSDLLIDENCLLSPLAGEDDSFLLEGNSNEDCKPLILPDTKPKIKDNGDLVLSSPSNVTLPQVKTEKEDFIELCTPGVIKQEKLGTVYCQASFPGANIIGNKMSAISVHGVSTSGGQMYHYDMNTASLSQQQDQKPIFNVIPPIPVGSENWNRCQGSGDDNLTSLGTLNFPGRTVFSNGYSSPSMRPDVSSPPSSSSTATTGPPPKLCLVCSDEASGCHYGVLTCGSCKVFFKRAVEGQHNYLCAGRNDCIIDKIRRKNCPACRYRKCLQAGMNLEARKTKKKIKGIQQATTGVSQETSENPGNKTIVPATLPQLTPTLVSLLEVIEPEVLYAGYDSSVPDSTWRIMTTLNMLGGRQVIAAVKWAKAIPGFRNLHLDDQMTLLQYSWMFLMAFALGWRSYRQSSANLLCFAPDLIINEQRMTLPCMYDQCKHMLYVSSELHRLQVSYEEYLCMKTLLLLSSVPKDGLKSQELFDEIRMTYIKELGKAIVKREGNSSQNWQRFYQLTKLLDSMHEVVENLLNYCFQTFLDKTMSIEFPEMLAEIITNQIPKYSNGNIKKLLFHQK

With `O=C(c1ccco1)N1CCC[C@@]2(CCN(c3ncccn3)C2)C1`, the Potency in [1] is > 11.4 µM (inactive); in experiment [5], > 46 µM (inactive). The activity change, negative = inhibition in experiment [2] is -6.68% (inactive); in experiment [3], -7.21% (inactive); in experiment [8], 3.43% (inactive). For the same molecule, the activity, negative = inhibition in experiment [4] is -5.91% (inactive). The Potency result in [6] and in experiment [7] was “inactive” each time. Also, the max response is 17.7% in experiment [8] (setting [10]) and 23.3% in [8] (setting [11]). For the same molecule, the result in [9] was inactive.

As for `CC(C)CN1CC2(CCN(C(=O)c3cnccn3)CC2)C1`, the figures for the Potency in experiment [1] and in [5] were > 11.4 µM (inactive) and > 46 µM (inactive), respectively. Also, the figures for the activity change, negative = inhibition in experiment [2], in experiment [3] and in [8] were -4.93% (inactive), -25.4% (inactive) and 3.58% (inactive), respectively. For the same molecule, the activity, negative = inhibition in experiment [4] was -6.85% (inactive). Moreover, the Potency entry in experiment [6] and in [7] was “inactive” each time. Further, the max response in [8] (setting [10]) was found to be 13.2%; in [8] (setting [11]), 20.3%. Also, the outcome in [9] was inactive.

With `CC(=O)N1CCC2(CCCN(C(=O)Nc3cccc(C#N)c3)C2)CC1`, the values for the Potency in experiment [1] and in [5] were > 11.4 µM (inactive) and > 46 µM (inactive), respectively. Further, the activity change, negative = inhibition in experiment [2] was -1.46% (inactive); in [3], -5.5% (inactive); in experiment [8], 0.477% (inactive). Further, the activity, negative = inhibition in [4] is 4.81% (inactive). Also, the Potency entry in experiment [6] and in experiment [7] was “inactive” throughout. Also, the max response amounted to 12.8% in experiment [8] (setting [10]) and 15.6% in [8] (setting [11]). The outcome in [9] was inactive.

As to `N#Cc1ccc(CN2CC[C@@]3(CCCN(C(=O)c4cnccn4)C3)C2)cc1`, the Potency in experiment [1] is > 11.4 µM (inactive); in experiment [5], > 46 µM (inactive). For the same molecule, the results for the activity change, negative = inhibition in experiment [2], in experiment [3] and in experiment [8] were -8.73% (inactive), 1.72% (inactive) and 2.06% (inactive), respectively. In addition, the activity, negative = inhibition in experiment [4] is 4.34% (inactive). Moreover, the Potency result in experiment [6] and in experiment [7] was “inactive” each time. Moreover, the max response in experiment [8] (setting [10]) was 12.2%; in experiment [8] (setting [11]), 18.2%. Besides, the result in experiment [9] was inactive.

As for `CS(=O)(=O)N1CCC2(CCN(c3ccccn3)CC2)CC1`, the figures for the Potency in experiment [1] and in [5] were > 11.4 µM (inactive) and > 46 µM (inactive), respectively. Besides, the values for the activity change, negative = inhibition in experiment [2], in experiment [3] and in experiment [8] were -5.04% (inactive), -12.8% (inactive) and 6.49% (inactive), respectively. For the same molecule, the activity, negative = inhibition in experiment [4] was -2.94% (inactive). The Potency result in [6] and in [7] was “inactive” throughout. In addition, the max response came to 5.01% in [8] (setting [10]) and 13.9% in experiment [8] (setting [11]). Besides, the result in experiment [9] was inactive.

Take `COc1ccc(C(=O)N2CCC[C@@]3(CCN(c4ccncc4)C3)C2)cc1`: the Potency in experiment [1] was > 11.4 µM (inactive); in experiment [5], > 46 µM (inactive). Moreover, the figures for the activity change, negative = inhibition in experiment [2], in [3] and in experiment [8] were -1.81% (inactive), -12.2% (inactive) and 0.196% (inactive), respectively. Also, the activity, negative = inhibition in experiment [4] is -6.9% (inactive). Further, the Potency entry in experiment [6] and in experiment [7] was “inactive” in each case. Moreover, the max response in experiment [8] (setting [10]) was -12%; in [8] (setting [11]) it was -10.7%. Moreover, the result in [9] was inactive.

Turning to `O=C(c1csnn1)N1CCC2(CC1)CN(c1ncccn1)C2`, the Potency in [1] was > 11.4 µM (inactive); in experiment [5], > 46 µM (inactive). Moreover, the figures for the activity change, negative = inhibition in experiment [2], in [3] and in experiment [8] were 13.2% (inactive), 16.9% (inactive) and 0.698% (inactive), respectively. Besides, the activity, negative = inhibition in experiment [4] is 1.44% (inactive). Also, the Potency entry in experiment [6] and in experiment [7] was “inactive” throughout. In addition, the max response in [8] (setting [10]) was -0.721%; in [8] (setting [11]), 1.07%. Moreover, in experiment [9], the outcome was inactive.

With `O=C(c1ccncc1)N1CCC2(CCCN(c3ccccc3)C2)CC1`, the Potency in experiment [1] is > 11.4 µM (inactive); in experiment [5], > 46 µM (inactive). Also, the figures for the activity change, negative = inhibition in [2], in experiment [3] and in [8] were -3.67% (inactive), 3.61% (inactive) and 6.76% (inactive), respectively. Further, the activity, negative = inhibition in [4] was -3.54% (inactive). The Potency entry in [6] and in experiment [7] was “inactive” each time. Also, the results for the max response in experiment [8] (setting [10]) and in [8] (setting [11]) were 7.52% and 17.5%, respectively. Also, in experiment [9], the result was inactive.

Values taken from PubChem BioAssay (NCATS).
